PubChem BioAssay (NCI)
About 79,000 compounds went through this panel and 15% of them were active in at least one assay; those are over-represented in the sample as a whole. Activity calls are given as the source filed them. Rule as the data show it: active = growth inhibition above about 70%; inactive = the rest.

What was measured:
[1] = NCI Yeast Anticancer Drug Screen. Data for the rad52 strain (AID 147);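 also: 0% = growth of vehicle-treated control cultures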; conditions: S. cerevisiae rad52 mutant growth inhibition, hits give high values
In short: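 Screen used a yeast mutant impaired in DNA repair. After compound exposure, growth was measured. Values reflect inhibition compared with vehicle-treated cells.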

[2] = NCI Yeast Anticancer Drug Screen. Data for the wt1 strain (AID 149);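 also: 0% = growth of vehicle-treated wt1 cultures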; conditions: S. cerevisiae wt1 strain (SPY 50644) growth inhibition, hits give high values
In short: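 Using yeast strain wt1, compound-induced growth inhibition was determined against vehicle-treated cultures.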

[3] = NCI Yeast Anticancer Drug Screen. Data for the rad50EPP+ strain (AID 151);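 also: 0% = growth of vehicle-treated control cultures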; conditions: S. cerevisiae rad50 mutant strain, hits give high values
In short: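 Exposing the rad50EPP+ strain to each compound, growth was compared with vehicle-only cultures to give inhibition.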

[4] = NCI Yeast Anticancer Drug Screen. Data for the mgt1 strain (AID 153); conditions: S. cerevisiae mgt1 mutant growth inhibition, hits give high values
In short: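 Genetically defined yeast (mgt1) treated with compound; inhibition of growth expressed against vehicle-treated controls.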

[5] = NCI Yeast Anticancer Drug Screen. Data for the rad50 strain (AID 155);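 also: 0% = growth of vehicle-only cultures of the same strain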; conditions: S. cerevisiae rad50 strain growth inhibition, hits give high values
In short: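 Relative growth inhibition (compound vs vehicle) was measured in yeast with a defined repair-gene alteration.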

[6] = NCI Yeast Anticancer Drug Screen. Data for the mec2-1 strain (AID 157); conditions: S. cerevisiae mec2-1 strain, hits give high values
In short: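 Readout is yeast growth inhibition, normalised to vehicle-treated controls, in the mec2-1 strain exposed to compound.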

[7] = NCI Yeast Anticancer Drug Screen. Data for the rad14 strain (AID 159);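 also: 0% = growth of vehicle-treated control cultures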; conditions: S. cerevisiae rad14 strain growth inhibition, hits give high values
In short: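 Screen for anticancer potential: a yeast strain altered in DNA damage repair is grown with compound, and reduced growth is quantified against vehicle controls.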

[8] = NCI Yeast Anticancer Drug Screen. Data for the sgs1 mgt1 strain (AID 161);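 also: 0% = growth of cultures given vehicle only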; conditions: S. cerevisiae sgs1 mgt1 strain, hits give high values
In short: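 Growth of a repair-deficient yeast mutant was monitored after compound treatment and expressed as inhibition relative to vehicle-treated cultures.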

[9] = NCI Yeast Anticancer Drug Screen. Data for the CLN2oe strain (AID 163);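 also: 0% = growth of vehicle-only control cultures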; conditions: S. cerevisiae CLN2oe strain, hits give high values
In short: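 Values reflect how much compound exposure reduced yeast growth, referenced to vehicle-exposed cells. Assay organism is a strain with a defined genetic change affecting cell-cycle control.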

[10] = NCI Yeast Anticancer Drug Screen. Data for the cln2 rad14 strain (AID 165);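 also: 0% = growth equal to vehicle treated cultures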; conditions: S. cerevisiae cln2 rad14 strain, hits give high values
In short: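 Relative to vehicle controls, growth inhibition of compound-treated cln2 rad14 yeast was recorded.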

[11] = NCI Yeast Anticancer Drug Screen. Data for the wt2 strain (AID 169);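 also: 0% = growth of vehicle-treated yeast cultures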; conditions: S. cerevisiae wt2 strain growth inhibition, hits give high values
In short: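 Values express reduction in yeast growth under compound treatment, referenced to vehicle-treated cells.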

[12] = NCI Yeast Anticancer Drug Screen. Data for the mlh1 strain (AID 171);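 also: 0% = growth of vehicle-treated control cultures of the same strain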; conditions: S. cerevisiae mlh1 strain growth inhibition, hits give high values
In short: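 Steps: expose the defined-mutant yeast strain to compound; expose a parallel culture to vehicle; measure growth; express compound effect as inhibition relative to the vehicle culture.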

[13] = NCI Yeast Anticancer Drug Screen. Data for the sgs1 strain (AID 173);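 also: 0% = growth of vehicle-only control cultures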; conditions: S. cerevisiae sgs1 mutant, hits give high values
In short: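 Treat defined-mutant yeast with compound; measure growth; calculate inhibition relative to vehicle-treated cells.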

[14] = NCI Yeast Anticancer Drug Screen. Data for the mlh1 rad18 strain (AID 175); conditions: S. cerevisiae mlh1 rad18 strain growth inhibition, hits give high values
In short: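 Test agents were incubated with a yeast strain of defined genotype (DNA damage repair defect). Inhibition of growth was derived by comparison with vehicle-exposed cultures.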

[15] = NCI Yeast Anticancer Drug Screen. Data for the rad18 strain (AID 177); conditions: S. cerevisiae rad18 mutant growth inhibition, hits give high values
In short: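 A genetically defined yeast mutant impaired in DNA damage repair was treated with test compounds, then its growth was measured against cultures receiving vehicle alone.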

[16] = NCI Yeast Anticancer Drug Screen. Data for the bub3 strain (AID 167); conditions: S. cerevisiae bub3 mutant strain, hits give high values
In short: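 Screening used yeast with an engineered genetic alteration affecting cell cycle control. Compound-exposed cultures were compared with vehicle cultures, and reduced growth was taken as inhibition.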

[17] = at 5.0 µM (retest, dose inferred, filed as 0.5)
[18] = at 50.0 µM (retest, dose inferred, filed as 5.0)

Measured: growth inhibition

N#CN1C2CCC1CC(=O)C2
active: [5]; [18] 99% | [6]; [18] 84% | [8]; at 50.0 µM 77.4% | [10]; at 50.0 µM 74.8% | [14]; [17] 75% | [14]; [18] 100%
inactive: [1]; at 1.2 µM -12% | [1]; at 3.7 µM -32% | [1]; at 11.0 µM -21% | [1]; at 33.0 µM -18% | [1]; at 100.0 µM -21% | [2]; at 1.2 µM -25% | [2]; at 3.7 µM -37% | [2]; at 11.0 µM -46% | [2]; at 33.0 µM -53% | [2]; at 100.0 µM -35% | [3]; at 1.2 µM -25% | [3]; at 3.7 µM -35% | [3]; at 11.0 µM -27% | [3]; at 33.0 µM -43% | [3]; at 100.0 µM -33% | [4]; at 1.2 µM -8% | [4]; at 3.7 µM -10% | [4]; at 11.0 µM -13% | [4]; at 33.0 µM -11% | [4]; at 100.0 µM -8% | [5]; at 1.2 µM 3% | [5]; at 3.7 µM 1% | [5]; [17] 66% | [5]; at 11.0 µM -34% | [5]; at 33.0 µM -40% | [5]; at 50.0 µM 66% | [5]; at 100.0 µM -24% | [6]; at 1.2 µM -27% | [6]; at 3.7 µM -36% | [6]; [17] 63% | [6]; at 11.0 µM -54% | [6]; at 33.0 µM -24% | [6]; at 50.0 µM 43.6% | [6]; at 100.0 µM -36% | [7]; at 1.2 µM -26% | [7]; at 3.7 µM -23% | [7]; at 11.0 µM -13% | [7]; at 33.0 µM -2% | [7]; at 100.0 µM 8% | [8]; [17] -5% | [8]; [18] -5% | [9]; at 1.2 µM 12% | [9]; at 3.7 µM 7% | [9]; at 11.0 µM -28% | [9]; at 33.0 µM -27% | [9]; at 100.0 µM -11% | [10]; [17] 50% | [10]; [18] 34% | [11]; at 1.2 µM -18% | [11]; at 3.7 µM -16% | [11]; at 11.0 µM -19% | [11]; at 33.0 µM -22% | [11]; at 100.0 µM -25% | [12]; at 1.2 µM -19% | [12]; at 3.7 µM -11% | [12]; at 11.0 µM -13% | [12]; at 33.0 µM -16% | [12]; at 100.0 µM -21% | [13]; at 1.2 µM -17% | [13]; at 3.7 µM -20% | [13]; at 11.0 µM -12% | [13]; at 33.0 µM -23% | [13]; at 100.0 µM -24% | [14]; at 50.0 µM 62.1% | [15]; at 1.2 µM -10% | [15]; at 3.7 µM -15% | [15]; at 11.0 µM -22% | [15]; at 33.0 µM -21% | [15]; at 100.0 µM -9%

CCN(CC)[P+](c1ccccc1O)(N(CC)CC)N(CC)CC
active: [1]; at 100.0 µM 85% | [2]; at 100.0 µM 84% | [4]; at 100.0 µM 76% | [5]; at 100.0 µM 90% | [6]; at 100.0 µM 85% | [7]; at 100.0 µM 95% | [8]; [18] 99% | [9]; at 100.0 µM 93% | [10]; [18] 96% | [16]; [18] 98% | [16]; at 100.0 µM 87% | [12]; at 100.0 µM 73% | [14]; [18] 74% | [14]; at 50.0 µM 70.2% | [15]; at 100.0 µM 90%
inactive: [1]; at 1.2 µM -25% | [1]; at 3.7 µM -15% | [1]; at 11.0 µM 17% | [1]; at 33.0 µM 27% | [2]; at 1.2 µM -35% | [2]; at 3.7 µM -25% | [2]; at 11.0 µM 12% | [2]; at 33.0 µM 34% | [3]; at 1.2 µM -35% | [3]; at 3.7 µM -26% | [3]; at 11.0 µM -33% | [3]; at 33.0 µM -31% | [3]; at 100.0 µM -34% | [4]; at 1.2 µM -42% | [4]; at 3.7 µM -42% | [4]; at 11.0 µM -32% | [4]; at 33.0 µM 13% | [5]; at 1.2 µM -30% | [5]; at 3.7 µM 9% | [5]; [17] 37% | [5]; at 11.0 µM 43% | [5]; at 33.0 µM 54% | [5]; [18] 68% | [5]; at 50.0 µM 61.5% | [6]; at 1.2 µM -78% | [6]; at 3.7 µM -39% | [6]; [17] 28% | [6]; at 11.0 µM 29% | [6]; at 33.0 µM 24% | [6]; [18] 55% | [6]; at 50.0 µM 62.1% | [7]; at 1.2 µM -46% | [7]; at 3.7 µM -38% | [7]; at 11.0 µM -21% | [7]; at 33.0 µM 32% | [8]; [17] 7% | [8]; at 50.0 µM 64.8% | [9]; at 1.2 µM -56% | [9]; at 3.7 µM -8% | [9]; at 11.0 µM -23% | [9]; at 33.0 µM 5% | [10]; [17] 8% | [10]; at 50.0 µM 57.6% | [16]; at 1.2 µM -41% | [16]; at 3.7 µM -3% | [16]; [17] 23% | [16]; at 11.0 µM 23% | [16]; at 33.0 µM 60% | [16]; at 50.0 µM 54.6% | [12]; at 1.2 µM -60% | [12]; at 3.7 µM -61% | [12]; at 11.0 µM -22% | [12]; at 33.0 µM 30% | [14]; [17] 39% | [15]; at 1.2 µM -6% | [15]; at 3.7 µM 37% | [15]; at 11.0 µM 53% | [15]; at 33.0 µM 59%
